According to PubChem BioAssay (NCI):
“And” between values parts separate entries of the source, which are not always exact repeats. Equal values may be shown once. The panel holds about 83,000 compounds, 20% with a hit somewhere; the sample as a whole holds those more often.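 Growth was measured after 48 h exposure to one concentration of compound in 96-well plates. Values under 10 count as active.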 The source made the active and inactive calls.

Columns and labels:
Experiment in all cases: NCI-60 one-dose screen, 48 h (100 = growth as untreated, 0 = no growth, -100 = all killed)
Settings in all cases: 10 µM unless noted
NCI-H23 lung = system: NCI-H23 lung
NCI-H226 lung = system: NCI-H226 lung
NCI-H322M lung = system: NCI-H322M lung
HOP-62 NSCLC = system: HOP-62 NSCLC
NCI-H460 lung = system: NCI-H460 lung
NCI-H522 lung = system: NCI-H522 lung
A549/ATCC NSCLC = system: A549/ATCC NSCLC
786-0 renal = system: 786-0 renal
COLO 205 colon = system: COLO 205 colon
DU-145 prostate = system: DU-145 prostate
K-562 leukemia = system: K-562 leukemia
MALME-3M melanoma = system: MALME-3M melanoma
MDA-MB-231 breast = system: MDA-MB-231 breast
RXF 393 renal = system: RXF 393 renal
SF-268 CNS = system: SF-268 CNS
SF-295 CNS = system: SF-295 CNS
SF-539 CNS = system: SF-539 CNS
UACC-257 melanoma = system: UACC-257 melanoma
M14 melanoma = system: M14 melanoma

SMILES	growth (NCI-H23 lung)	growth (NCI-H226 lung)	growth (NCI-H322M lung)	growth (HOP-62 NSCLC)	growth (NCI-H460 lung)	growth (NCI-H522 lung)	growth (A549/ATCC NSCLC)	growth (786-0 renal)	growth (COLO 205 colon)	growth (DU-145 prostate)	growth (K-562 leukemia)	growth (MALME-3M melanoma)	growth (MDA-MB-231 breast)	growth (RXF 393 renal)	growth (SF-268 CNS)	growth (SF-295 CNS)	growth (SF-539 CNS)	growth (UACC-257 melanoma)	growth (M14 melanoma)
O=C(CC1(O)C(=O)Nc2c(Cl)ccc(Cl)c21)c1ccc(Cl)cc1Cl (stereo unspecified)	101% (inactive)	97.6% (inactive)	108% (inactive)	70.2% (inactive)	108% (inactive)	76.2% (inactive)	91.4% (inactive)	102% (inactive)	97.5% (inactive)	103% (inactive)	93.6% (inactive)	100% (inactive)	109% (inactive)	94.5% (inactive)	97.4% (inactive)	100% (inactive)	103% (inactive)	78.8% (inactive)	89.2% (inactive)
Oc1c(Br)c(Br)c(O)c(Br)c1Br	92.5% (inactive)	113% (inactive)	105% (inactive)	146% (inactive)	120% (inactive)	–	118% (inactive)	111% (inactive)	-34.4% (active)	112% (inactive)	7.81% (active)	56.5% (inactive)	116% (inactive)	12.5% (inactive)	108% (inactive)	107% (inactive)	119% (inactive)	117% (inactive)	110% (inactive)
O=[N+]([O-])c1ccc2c(N=Nc3ccc4ccccc4c3O)c(O)cc(S(=O)(=O)O)c2c1	101% (inactive)	103% (inactive)	65.1% (inactive)	97.5% (inactive)	102% (inactive)	105% (inactive)	103% (inactive)	106% (inactive)	104% (inactive)	104% (inactive)	96.3% (inactive)	99.9% (inactive)	74.2% (inactive)	97% (inactive)	72.4% (inactive)	102% (inactive)	96.9% (inactive)	99.2% (inactive)	80.7% (inactive)
N#CSCC(=O)c1ccc(Cl)cc1	9.41% (active)	65.8% (inactive)	71.7% (inactive)	45.1% (inactive)	33.5% (inactive)	50.6% (inactive)	87.1% (inactive)	22.3% (inactive)	90.3% (inactive)	30.2% (inactive)	44.4% (inactive)	54.8% (inactive)	34.4% (inactive)	25.6% (inactive)	34.6% (inactive)	49.4% (inactive)	22.2% (inactive)	82.3% (inactive)	2.91% (active)
O=C(Nc1cccc(Br)c1)Oc1ccc(Cl)c2cccnc12	-8.8% [100 µM] (active)	14.5% [100 µM] (inactive)	82.3% [100 µM] (inactive)	31% [100 µM] (inactive)	12.2% [100 µM] (inactive)	-56.5% [100 µM] (active)	23.6% [100 µM] (inactive)	89.3% [100 µM] (inactive)	55.8% [100 µM] (inactive)	42.2% [100 µM] (inactive)	10.4% [100 µM] (inactive)	27% [100 µM] (inactive)	20.1% [100 µM] (inactive)	51.6% [100 µM] (inactive)	16.4% [100 µM] (inactive)	12.1% [100 µM] (inactive)	9.36% [100 µM] (active)	7.32% [100 µM] (active)	8.2% [100 µM] (active)
C[n+]1c(/C=C/c2ccc([N+](=O)[O-])cc2)ccc2ccccc21	90.4% (inactive)	87.9% (inactive)	111% (inactive)	97.4% (inactive)	106% (inactive)	102% (inactive)	75.7% (inactive)	111% (inactive)	101% (inactive)	104% (inactive)	88.7% (inactive)	90.9% (inactive)	115% (inactive)	92.9% (inactive)	102% (inactive)	100% (inactive)	103% (inactive)	106% (inactive)	101% (inactive)
Oc1c(Cl)c2ccccc2c2ccccc12	103% (inactive)	99.7% (inactive)	100% (inactive)	128% (inactive)	116% (inactive)	44.3% (inactive)	103% (inactive)	109% (inactive)	113% (inactive)	102% (inactive)	-12.5% (active)	123% (inactive)	95.5% (inactive)	116% (inactive)	104% (inactive)	120% (inactive)	107% (inactive)	103% (inactive)	108% (inactive)
Cc1cc(N)c2ccccc2[n+]1CCCCCCCCCC[n+]1c(C)cc(N)c2ccccc21	5.83% (active) and -29.4% (active)	13.8% (inactive) and 31.5% (inactive)	11.2% (inactive) and 41.8% (inactive)	16.3% (inactive) and 25.4% (inactive)	1.44% (active) and -18.2% (active)	-8.65% (active) and -8.09% (active)	29.9% (inactive) and -17% (active)	18.7% (inactive) and 20.8% (inactive)	-50.2% (active) and -45.7% (active)	31.3% (inactive) and -73.8% (active)	-7.04% (active) and -39.8% (active)	-15.7% (active) and 10.5% (inactive)	18.9% (inactive) and 1.88% (active)	-30.2% (active)	23.2% (inactive) and 27.9% (inactive)	-45.6% (active) and 8.47% (active)	-8.43% (active) and -37.4% (active)	33.5% (inactive) and 5.36% (active)	3.53% (active)
